# Key:
# Format in all cases: functional
# Plasmodium falciparum [1] = test: GSK_TCMDC: Inhibition of Plasmodium falciparum 3D7 in whole red blood cells, using parasite LDH activity as an index of growth. Test compounds present at 2uM
# Plasmodium falciparum [2] = test: GSK_TCMDC: Inhibition of Plasmodium falciparum Dd2 in whole red blood cells, using parasite LDH activity as an index of growth. Test compounds present at 2uM
# HepG2 = test: GSK_TCMDC: Percent inhibition of human HepG2 cell line. Test compounds present at 10uM.
smiles,measurement,setting,value
c1ccc(Oc2ccc(Nc3ccnc4cc(-c5ccc(CN6CCCCC6)o5)ccc34)cc2)nc1,Inhibition,Plasmodium falciparum [1],100%
same,Inhibition,Plasmodium falciparum [2],100%
same,Inhibition,HepG2,18%
COc1ccc(CN(C)CCCc2ccc(NC(=O)c3cccc4c(=O)c5cccc(F)c5[nH]c34)cc2)cc1OC,Inhibition,Plasmodium falciparum [1],100%
same,Inhibition,Plasmodium falciparum [2],94%
same,Inhibition,HepG2,100%
CCCCCN1CCCC(CNS(=O)(=O)c2ccc(C(=O)Nc3ccc(C(F)(F)F)cc3)cc2)C1.O=C(O)C(F)(F)F (stereo unspecified),Inhibition,Plasmodium falciparum [1],94%
same,Inhibition,Plasmodium falciparum [2],0%
same,Inhibition,HepG2,51%
Cc1ccc(CNC(=O)[C@H](CC(C)C)Nc2cc(C)nc(NCC3CCCCC3)n2)cc1.O=C(O)C(F)(F)F,Inhibition,Plasmodium falciparum [1],96%
same,Inhibition,Plasmodium falciparum [2],44%
same,Inhibition,HepG2,6%
COc1cc2c(cc1S(=O)(=O)c1ccc(NC(=O)c3cc4ccccc4s3)cc1)CCN(C)CC2,Inhibition,Plasmodium falciparum [1],100%
same,Inhibition,Plasmodium falciparum [2],88%
same,Inhibition,HepG2,21%
CCc1sc(-c2ccc(C(C)(C)C)cc2)nc1C(=O)NCCCN1CCCC1=O,Inhibition,Plasmodium falciparum [1],84%
same,Inhibition,Plasmodium falciparum [2],69%
same,Inhibition,HepG2,0%
O=C(Nc1ccc(N2CCN(c3ncccc3C(F)(F)F)CC2)nc1)c1cccs1,Inhibition,Plasmodium falciparum [1],83%
same,Inhibition,Plasmodium falciparum [2],40%
same,Inhibition,HepG2,7%
Cc1[nH]c2ccc(NS(C)(=O)=O)cc2c1C1CCN(CCC2CCN(C(=O)/C=C/c3ccc(Cl)c(Cl)c3)CC2)CC1,Inhibition,Plasmodium falciparum [1],100%
same,Inhibition,Plasmodium falciparum [2],94%
same,Inhibition,HepG2,23%
Cc1ccc(NC(=O)c2ccc3ncccc3c2)cc1OC1CCN(Cc2ccc(F)cc2)CC1.O=C(O)C(F)(F)F,Inhibition,Plasmodium falciparum [1],91%
same,Inhibition,Plasmodium falciparum [2],22%
same,Inhibition,HepG2,6%
CC(Cc1ccc(OCCN2CCN(c3ccc(Cl)cc3)CC2)cc1)NCC(O)c1cccc(C(F)(F)F)c1.Cl (stereo unspecified),Inhibition,Plasmodium falciparum [1],99%
same,Inhibition,Plasmodium falciparum [2],96%
same,Inhibition,HepG2,97%
COc1ccc2ccccc2c1C=NN=c1cc(C)[nH]c2c(C)cccc12,Inhibition,Plasmodium falciparum [1],100%
same,Inhibition,Plasmodium falciparum [2],94%
same,Inhibition,HepG2,0%
O=C(Nc1ccc(Oc2ccccc2)cc1)N(Cc1ccc(-c2ccc(CN3CCNCC3)cc2)cc1)C1CCN(Cc2ccccc2)CC1.O=C(O)C(F)(F)F,Inhibition,Plasmodium falciparum [1],100%
same,Inhibition,Plasmodium falciparum [2],73%
same,Inhibition,HepG2,31%
Nc1ncc(-c2ccc3nccc(-c4ccncc4)c3c2)cc1S(=O)(=O)N1CCOCC1,Inhibition,Plasmodium falciparum [1],100%
same,Inhibition,Plasmodium falciparum [2],99%
same,Inhibition,HepG2,39%
COc1cc(OC)cc(C(=O)N2CCOC(CCN3CCC(c4ccccc4)CC3)(c3ccc(Cl)c(Cl)c3)C2)c1 (stereo unspecified),Inhibition,Plasmodium falciparum [1],85%
same,Inhibition,Plasmodium falciparum [2],61%
same,Inhibition,HepG2,13%
CC(=O)O.Cc1cc(F)ccc1[C@H]1CNCCN1C(=O)N(C)[C@@H](C)c1cc(C(F)(F)F)cc(C(F)(F)F)c1,Inhibition,Plasmodium falciparum [1],100%
same,Inhibition,Plasmodium falciparum [2],99%
same,Inhibition,HepG2,20%
c1ccc(C2=NN=C(c3ccccn3)C3C4CC(C23)C2C3CC(c5ccccc53)C42)nc1 (stereo unspecified),Inhibition,Plasmodium falciparum [1],98%
same,Inhibition,Plasmodium falciparum [2],77%
same,Inhibition,HepG2,39%
CCN(CC)CCCCCNc1c2ccc(Cl)cc2nc2ccc(OC)cc12.Cl,Inhibition,Plasmodium falciparum [1],99%
same,Inhibition,Plasmodium falciparum [2],99%
same,Inhibition,HepG2,96%
COc1ccc(Cn2c(=O)[nH]c3cc(C(=O)NC4CCN(Cc5ccccc5)CC4)ccc3c2=O)cc1,Inhibition,Plasmodium falciparum [1],97%
same,Inhibition,Plasmodium falciparum [2],45%
same,Inhibition,HepG2,10%
CC(C)[C@H](NC(=O)c1ccc(O)c(-c2ccc(Cl)c(Cl)c2)c1)C(=O)NCCN1CCCC1,Inhibition,Plasmodium falciparum [1],98%
same,Inhibition,Plasmodium falciparum [2],83%
same,Inhibition,HepG2,4%
Cl.O=C(Nc1ccc2c(c1)CNCC2)c1ccc(-c2ccc(Cl)cc2)cc1,Inhibition,Plasmodium falciparum [1],96%
same,Inhibition,Plasmodium falciparum [2],28%
same,Inhibition,HepG2,52%
O=C(NCC1CCN(CCN2CCc3ccc4c(c3C2)OCO4)CC1)c1ccc(-c2ccc(C(F)(F)F)cc2)cc1,Inhibition,Plasmodium falciparum [1],93%
same,Inhibition,Plasmodium falciparum [2],34%
same,Inhibition,HepG2,66%
O=C1C(c2ccccc2)=C(Nc2cccc([N+](=O)[O-])c2)c2ccccc21,Inhibition,Plasmodium falciparum [1],88%
same,Inhibition,Plasmodium falciparum [2],88%
same,Inhibition,HepG2,0%
NC(=O)c1ccc(NC(=O)CN(Cc2ccc(Cl)cc2)S(=O)(=O)c2ccccc2)cc1,Inhibition,Plasmodium falciparum [1],90%
same,Inhibition,Plasmodium falciparum [2],75%
same,Inhibition,HepG2,2%
COc1cc(Cc2cnc(N)nc2N)c2c(c1OC)OC(C)C=C2 (stereo unspecified),Inhibition,Plasmodium falciparum [1],87%
same,Inhibition,Plasmodium falciparum [2],1%
same,Inhibition,HepG2,0%
Fc1ccc2[nH]c(-c3cccc(-c4cccc(CNCC5CCCO5)c4)c3)nc2c1.O=C(O)C(F)(F)F (stereo unspecified),Inhibition,Plasmodium falciparum [1],99%
same,Inhibition,Plasmodium falciparum [2],94%
same,Inhibition,HepG2,40%
COC(=O)C(=O)c1c(-c2ccccc2)c(-c2ccc(OC)c(OC)c2)c2c3cc(OC)c(OC)cc3ccn12,Inhibition,Plasmodium falciparum [1],97%
same,Inhibition,Plasmodium falciparum [2],89%
same,Inhibition,HepG2,2%
CCC(C)NS(=O)(=O)c1ccc2nc(Nc3ccc(C)cc3)n(C3CCCCC3C)c2c1 (stereo unspecified),Inhibition,Plasmodium falciparum [1],95%
same,Inhibition,Plasmodium falciparum [2],99%
same,Inhibition,HepG2,1%

# Source: ChEMBL document CHEMBL1157539, “Thousands of chemical starting points for antimalarial lead identification” (Nature, 2010)
